{
  "source": "PubChem BioAssay",
  "note": "The source made the active and inactive calls. Unless noted, no stated cut-off is given here; in the data, active means inhibition above about 80%; inactive means the rest.",
  "data": [
    {"assay": "HDN33 neuroblastoma growth inhibition, cell-based, chromothripsis tumors, cisplatin or BGB combos (AID 1671450);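 further: cells exposed to compound for four days; 0% = vehicle DMSO and 100% = cell killing by high DMSO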", "conditions": "HDN33 neuroblastoma cells, cisplatin combo, at 5 µM, stronger effect = higher value", "units": {"inhibition": "%"}, "values": [
      {"smiles": "O=c1cc(-c2cccc3c2Sc2ccccc2S3)oc(N2CCOCC2)c1", "inhibition": -6.5},
      {"smiles": "CCc1c2c(nc3ccc(O)cc13)-c1cc3c(c(=O)n1C2)COC(=O)[C@]3(O)CC", "inhibition": 98.4},
      {"smiles": "O=c1[nH]c(-c2ccc(C(F)(F)F)cc2)nc2c1CSCC2", "inhibition": 8.16}
    ]},
    {"assay": "HDN33 neuroblastoma growth inhibition, cell-based, chromothripsis tumors, cisplatin or BGB combos (AID 1671450);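 further: cells exposed to compound for four days; 0% = vehicle DMSO and 100% = cell killing by high DMSO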", "conditions": "HDN33 neuroblastoma cells, measured here: with BGB IC20 combination, at 0.5 µM, stronger effect = higher value", "units": {"inhibition": "%"}, "values": [
      {"smiles": "O=c1cc(-c2cccc3c2Sc2ccccc2S3)oc(N2CCOCC2)c1", "inhibition": -21.1},
      {"smiles": "CCc1c2c(nc3ccc(O)cc13)-c1cc3c(c(=O)n1C2)COC(=O)[C@]3(O)CC", "inhibition": 83},
      {"smiles": "O=c1[nH]c(-c2ccc(C(F)(F)F)cc2)nc2c1CSCC2", "inhibition": -5.54}
    ]},
    {"assay": "HDN33 neuroblastoma growth inhibition, cell-based, chromothripsis tumors, cisplatin or BGB combos (AID 1671450);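 further: cells exposed to compound for four days; 0% = vehicle DMSO and 100% = cell killing by high DMSO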", "conditions": "HDN33 neuroblastoma cells, measured here: with cisplatin IC20 combination, at 0.5 µM, stronger effect = higher value", "units": {"inhibition": "%"}, "values": [
      {"smiles": "O=c1cc(-c2cccc3c2Sc2ccccc2S3)oc(N2CCOCC2)c1", "inhibition": -8.71},
      {"smiles": "CCc1c2c(nc3ccc(O)cc13)-c1cc3c(c(=O)n1C2)COC(=O)[C@]3(O)CC", "inhibition": 82.2},
      {"smiles": "O=c1[nH]c(-c2ccc(C(F)(F)F)cc2)nc2c1CSCC2", "inhibition": -17.8}
    ]},
    {"assay": "HDN33 neuroblastoma growth inhibition, cell-based, chromothripsis tumors, cisplatin or BGB combos (AID 1671450);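 further: cells exposed to compound for four days; 0% = vehicle DMSO and 100% = cell killing by high DMSO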", "conditions": "HDN33 neuroblastoma cells, single agent, at 5 µM, stronger effect = higher value", "units": {"inhibition": "%"}, "values": [
      {"smiles": "O=c1cc(-c2cccc3c2Sc2ccccc2S3)oc(N2CCOCC2)c1", "inhibition": -26.1},
      {"smiles": "CCc1c2c(nc3ccc(O)cc13)-c1cc3c(c(=O)n1C2)COC(=O)[C@]3(O)CC", "inhibition": 96.3},
      {"smiles": "O=c1[nH]c(-c2ccc(C(F)(F)F)cc2)nc2c1CSCC2", "inhibition": 38.9}
    ]},
    {"assay": "ICB984 medulloblastoma cell growth inhibition, synergistic combos for chromothripsis tumors, cisplatin or BGB combos (AID 1671451; call rule not given here)", "conditions": "ICB984 medulloblastoma cells, drug combinations, BGB IC20 combo, at 0.005 µM, stronger effect = higher value", "units": {"inhibition": "%"}, "values": [
      {"smiles": "O=c1cc(-c2cccc3c2Sc2ccccc2S3)oc(N2CCOCC2)c1", "inhibition": -0.749},
      {"smiles": "CCc1c2c(nc3ccc(O)cc13)-c1cc3c(c(=O)n1C2)COC(=O)[C@]3(O)CC", "inhibition": 45.8},
      {"smiles": "O=c1[nH]c(-c2ccc(C(F)(F)F)cc2)nc2c1CSCC2", "inhibition": -4.67}
    ]},
    {"assay": "ICB984 medulloblastoma cell growth inhibition, synergistic combos for chromothripsis tumors, cisplatin or BGB combos (AID 1671451);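 further: cells exposed for 96 hours before readout; 0% = vehicle DMSO and 100% = killing by high DMSO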", "conditions": "ICB984 medulloblastoma cells, drug combinations, BGB IC40 combo, at 0.005 µM, stronger effect = higher value", "units": {"inhibition": "%"}, "values": [
      {"smiles": "O=c1cc(-c2cccc3c2Sc2ccccc2S3)oc(N2CCOCC2)c1", "inhibition": -24.9},
      {"smiles": "CCc1c2c(nc3ccc(O)cc13)-c1cc3c(c(=O)n1C2)COC(=O)[C@]3(O)CC", "inhibition": 68.8},
      {"smiles": "O=c1[nH]c(-c2ccc(C(F)(F)F)cc2)nc2c1CSCC2", "inhibition": -45.8}
    ]},
    {"assay": "ICB984 medulloblastoma cell growth inhibition, synergistic combos for chromothripsis tumors, cisplatin or BGB combos (AID 1671451);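 further: cells exposed for 96 hours before readout; 0% = vehicle DMSO and 100% = killing by high DMSO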", "conditions": "ICB984 medulloblastoma cells, drug combinations, BGB IC40 combo, at 0.05 µM, stronger effect = higher value", "units": {"inhibition": "%"}, "values": [
      {"smiles": "O=c1cc(-c2cccc3c2Sc2ccccc2S3)oc(N2CCOCC2)c1", "inhibition": 11.6},
      {"smiles": "CCc1c2c(nc3ccc(O)cc13)-c1cc3c(c(=O)n1C2)COC(=O)[C@]3(O)CC", "inhibition": 95.3},
      {"smiles": "O=c1[nH]c(-c2ccc(C(F)(F)F)cc2)nc2c1CSCC2", "inhibition": -11.7}
    ]},
    {"assay": "ICB984 medulloblastoma cell growth inhibition, synergistic combos for chromothripsis tumors, cisplatin or BGB combos (AID 1671451);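 further: cells exposed for 96 hours before readout; 0% = vehicle DMSO and 100% = killing by high DMSO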", "conditions": "ICB984 medulloblastoma cells, drug combinations, at 0.5 µM, stronger effect = higher value", "values": [
      {"smiles": "O=c1cc(-c2cccc3c2Sc2ccccc2S3)oc(N2CCOCC2)c1", "inhibition": "-26.5% (inactive)"},
      {"smiles": "CCc1c2c(nc3ccc(O)cc13)-c1cc3c(c(=O)n1C2)COC(=O)[C@]3(O)CC", "inhibition": "-17.9% (inactive)"},
      {"smiles": "O=c1[nH]c(-c2ccc(C(F)(F)F)cc2)nc2c1CSCC2", "inhibition": "-27.1% (inactive)"}
    ]},
    {"assay": "ICB984 medulloblastoma cell growth inhibition, synergistic combos for chromothripsis tumors, cisplatin or BGB combos (AID 1671451);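 further: cells exposed for 96 hours before readout; 0% = vehicle DMSO and 100% = killing by high DMSO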", "conditions": "ICB984 medulloblastoma cells, drug combinations, cisplatin combo, at 0.05 µM, stronger effect = higher value", "units": {"inhibition": "%"}, "values": [
      {"smiles": "O=c1cc(-c2cccc3c2Sc2ccccc2S3)oc(N2CCOCC2)c1", "inhibition": 9.17},
      {"smiles": "CCc1c2c(nc3ccc(O)cc13)-c1cc3c(c(=O)n1C2)COC(=O)[C@]3(O)CC", "inhibition": 95.2},
      {"smiles": "O=c1[nH]c(-c2ccc(C(F)(F)F)cc2)nc2c1CSCC2", "inhibition": -15.7}
    ]},
    {"assay": "ICB984 medulloblastoma cell growth inhibition, synergistic combos for chromothripsis tumors, cisplatin or BGB combos (AID 1671451)", "conditions": "ICB984 medulloblastoma cells, drug combinations, cisplatin combo, at 0.5 µM, stronger effect = higher value", "units": {"inhibition": "%"}, "values": [
      {"smiles": "O=c1cc(-c2cccc3c2Sc2ccccc2S3)oc(N2CCOCC2)c1", "inhibition": -36.8},
      {"smiles": "CCc1c2c(nc3ccc(O)cc13)-c1cc3c(c(=O)n1C2)COC(=O)[C@]3(O)CC", "inhibition": -11.4},
      {"smiles": "O=c1[nH]c(-c2ccc(C(F)(F)F)cc2)nc2c1CSCC2", "inhibition": -29.5}
    ]},
    {"assay": "ICB984 medulloblastoma cell growth inhibition, synergistic combos for chromothripsis tumors, cisplatin or BGB combos (AID 1671451)", "conditions": "ICB984 medulloblastoma cells, drug combinations, cisplatin combo, at 5 µM, stronger effect = higher value", "units": {"inhibition": "%"}, "values": [
      {"smiles": "O=c1cc(-c2cccc3c2Sc2ccccc2S3)oc(N2CCOCC2)c1", "inhibition": -31.3},
      {"smiles": "CCc1c2c(nc3ccc(O)cc13)-c1cc3c(c(=O)n1C2)COC(=O)[C@]3(O)CC", "inhibition": -28.7},
      {"smiles": "O=c1[nH]c(-c2ccc(C(F)(F)F)cc2)nc2c1CSCC2", "inhibition": -33.3}
    ]},
    {"assay": "ICB984 medulloblastoma cell growth inhibition, synergistic combos for chromothripsis tumors, cisplatin or BGB combos (AID 1671451)", "conditions": "ICB984 medulloblastoma cells, drug combinations, measured here: 5 uM single agent, at 5 µM, stronger effect = higher value", "units": {"inhibition": "%"}, "values": [
      {"smiles": "O=c1cc(-c2cccc3c2Sc2ccccc2S3)oc(N2CCOCC2)c1", "inhibition": -22.7},
      {"smiles": "CCc1c2c(nc3ccc(O)cc13)-c1cc3c(c(=O)n1C2)COC(=O)[C@]3(O)CC", "inhibition": -16.8},
      {"smiles": "O=c1[nH]c(-c2ccc(C(F)(F)F)cc2)nc2c1CSCC2", "inhibition": -7.99}
    ]},
    {"assay": "LFS_MB_1R medulloblastoma cell growth inhibition, synergistic combos for chromothripsis tumors, cisplatin or BGB combos (AID 1671452);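 further: cells exposed for 96 hours before readout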", "conditions": "LFS_MB_1R medulloblastoma cells, at 0.5 µM, stronger effect = higher value", "values": [
      {"smiles": "O=c1cc(-c2cccc3c2Sc2ccccc2S3)oc(N2CCOCC2)c1", "inhibition": "-10.6% (inactive)"},
      {"smiles": "CCc1c2c(nc3ccc(O)cc13)-c1cc3c(c(=O)n1C2)COC(=O)[C@]3(O)CC", "inhibition": "74.1% (inactive)"},
      {"smiles": "O=c1[nH]c(-c2ccc(C(F)(F)F)cc2)nc2c1CSCC2", "inhibition": "-9.31% (inactive)"}
    ]},
    {"assay": "LFS_MB_1R medulloblastoma cell growth inhibition, synergistic combos for chromothripsis tumors, cisplatin or BGB combos (AID 1671452);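 further: cells exposed for 96 hours before readout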", "conditions": "LFS_MB_1R medulloblastoma cells, measured here: combination with BGB IC40, at 0.05 µM, stronger effect = higher value", "units": {"inhibition": "%"}, "values": [
      {"smiles": "O=c1cc(-c2cccc3c2Sc2ccccc2S3)oc(N2CCOCC2)c1", "inhibition": -24.7},
      {"smiles": "CCc1c2c(nc3ccc(O)cc13)-c1cc3c(c(=O)n1C2)COC(=O)[C@]3(O)CC", "inhibition": -7.58},
      {"smiles": "O=c1[nH]c(-c2ccc(C(F)(F)F)cc2)nc2c1CSCC2", "inhibition": -26}
    ]},
    {"assay": "LFS_MB_1R medulloblastoma cell growth inhibition, synergistic combos for chromothripsis tumors, cisplatin or BGB combos (AID 1671452);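 further: cells exposed for 96 hours before readout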", "conditions": "LFS_MB_1R medulloblastoma cells, measured here: combination with cisplatin, at 0.5 µM, stronger effect = higher value", "units": {"inhibition": "%"}, "values": [
      {"smiles": "O=c1cc(-c2cccc3c2Sc2ccccc2S3)oc(N2CCOCC2)c1", "inhibition": 9.6},
      {"smiles": "CCc1c2c(nc3ccc(O)cc13)-c1cc3c(c(=O)n1C2)COC(=O)[C@]3(O)CC", "inhibition": 77.6},
      {"smiles": "O=c1[nH]c(-c2ccc(C(F)(F)F)cc2)nc2c1CSCC2", "inhibition": -13.9}
    ]},
    {"assay": "LFS_MB_1R medulloblastoma cell growth inhibition, synergistic combos for chromothripsis tumors, cisplatin or BGB combos (AID 1671452);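 further: cells exposed for 96 hours before readout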", "conditions": "LFS_MB_1R medulloblastoma cells, measured here: combination with cisplatin, at 5 µM, stronger effect = higher value", "units": {"inhibition": "%"}, "values": [
      {"smiles": "O=c1cc(-c2cccc3c2Sc2ccccc2S3)oc(N2CCOCC2)c1", "inhibition": -31.9},
      {"smiles": "CCc1c2c(nc3ccc(O)cc13)-c1cc3c(c(=O)n1C2)COC(=O)[C@]3(O)CC", "inhibition": 86.6},
      {"smiles": "O=c1[nH]c(-c2ccc(C(F)(F)F)cc2)nc2c1CSCC2", "inhibition": -59}
    ]},
    {"assay": "HTB85 osteosarcoma cell growth inhibition, synergistic combos for chromothripsis tumors, BGB or cisplatin IC20 combos (AID 1671453);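 further: cells exposed for 96 hours before readout; 0% = vehicle DMSO and 100% = high DMSO killing control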", "conditions": "HTB85 osteosarcoma cells, drug combinations, at 0.5 µM, stronger effect = higher value", "values": [
      {"smiles": "O=c1cc(-c2cccc3c2Sc2ccccc2S3)oc(N2CCOCC2)c1", "inhibition": "-13.7% (inactive)"},
      {"smiles": "CCc1c2c(nc3ccc(O)cc13)-c1cc3c(c(=O)n1C2)COC(=O)[C@]3(O)CC", "inhibition": "98.3% (active)"},
      {"smiles": "O=c1[nH]c(-c2ccc(C(F)(F)F)cc2)nc2c1CSCC2", "inhibition": "-23.5% (inactive)"}
    ]}
  ]
}
